A short description of assay [1]: qHTS assay to test for compound auto fluorescence at 535 nm (green) in HEK293 cells (AID 720680).
Assay [2] is described as follows: qHTS assay to test for compound auto fluorescence at 460 nm (blue) in HEK293 cell free culture (AID 720681). The method in brief: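 Blue fluorescence (Ex 405/Em 460 nm, triamterene-equivalent) was read immediately after pin transfer of compound or DMSO into medium (DMEM, 10% FBS) without cells.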
Assay [3] in a line: qHTS assay to test for compound auto fluorescence at 535 nm (green) in HEK293 cell free culture (AID 720682). The method in brief: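 Using fluorescein as calibrant, autofluorescence was quantified at 485/535 nm in cell-free DMEM containing 10% FBS after pintool addition of compound or vehicle.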
(In general: qHTS replaces the single test concentration by a dilution series.)

The nature of assay [4]: qHTS assay to test for compound auto fluorescence at 590 nm (red) in HEK293 cell free culture (AID 720683). The method in brief: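 Red-channel autofluorescence of compounds in culture medium (DMEM, 10% FBS), no cells, measured at 540/590 nm. Rose Bengal sodium is the reference fluorophore for equivalence.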
Assay [5] in a line: qHTS assay to test for compound auto fluorescence at 590 nm (red) in HepG2 cell free culture (AID 720684). The method in brief:
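Cell-free; medium MEM + 10% FBS; compound or DMSO added by pintool; read Ex 540/Em 590 nm; Rose Bengal sodium as red reference fluorophore.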

Assay [6] can be described thus: qHTS assay to test for compound auto fluorescence at 460 nm (blue) in HepG2 cell free culture (AID 720685). The method in brief: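 Cell-free plates of MEM plus 10% FBS received 23 nL compound or DMSO vehicle; blue-channel (405/460 nm) intensity scored against triamterene as reference fluorophore.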
Assay [7] is described as follows: qHTS assay to test for compound auto fluorescence at 535 nm (green) in HepG2 cell free culture (AID 720686).
Assay [8] in a line: qHTS assay to test for compound auto fluorescence at 460 nm (blue) in HepG2 cells (AID 720687). The method in brief: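 Blue-channel autofluorescence (Ex/Em 405/460 nm, triamterene-equivalent) was measured after 1 hr compound exposure at 37 C, 5% CO2. Cells were HepG2, plated overnight at 37 C in MEM plus 10% FBS.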
In assay [9] the target is Glucocorticoid receptor (Homo sapiens) (UniProt P04150). The assay can be described thus: qHTS assay to identify small molecule agonists of the glucocorticoid receptor (GR) signaling pathway (AID 720691; active means well fitted activation curve with a large enough effect in the signal ratio in the repeat runs, not every such curve was filed as active; the % refers to the signal ratio). The method in brief: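 Compounds in DMSO, alongside positive controls, were added to GR-bla HeLa reporter cells and incubated 18 h at 37 C; GRE-driven beta-lactamase was detected by fluorescence after 2 h with FRET substrate at room temperature.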

For assay [10] the target is unchanged. The assay is described as follows: qHTS assay to identify small molecule antagonists of the glucocorticoid receptor (GR) signaling pathway (AID 720692; active means well fitted inhibition curve with a large enough effect in the signal ratio in the repeat runs, not every such curve was filed as active; the % refers to the signal ratio). The method in brief:
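In a 1536-well cell format, compounds were added 4 h after seeding GR-bla HeLa cells, together with dexamethasone at 5 nM final; reporter activity was measured by FRET-substrate fluorescence following 18 h at 37 C.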

Assay [11] is described as follows: qHTS assay to identify small molecule antagonists of the glucocorticoid receptor (GR) signaling pathway - cell viability counter screen (AID 720693). Further: nearly all actives have a fitted effect of over 55% in size.
The nature of assay [12]: qHTS assay to identify small molecule antagonists of the androgen receptor (AR) signaling pathway - cell viability counter screen (AID 743033; further: nearly all actives have a fitted effect of over 45% in size).
Assay [13] can be described thus: qHTS assay for identifying genotoxic compounds that show differential cytotoxicity against isogenic chicken DT40 cell lines with known DNA damage response pathways - wild type cell line (AID 743012). Further: nearly all actives have a fitted effect of over 60% in size. Further: potency means the concentration at half of the fitted maximal effect. The method in brief: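 Viability of DNA repair-proficient chicken DT40 cells was assessed by CellTiter-Glo luminescence following 40 h compound exposure at 37 C/5% CO2.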

Assay [14] is described as follows: qHTS assay for identifying genotoxic compounds that show differential cytotoxicity against isogenic chicken DT40 cell lines with known DNA damage response pathways - Rev3 mutant cell line (AID 743014). Further: nearly all actives have a fitted effect of over 55% in size. Further: potency means the concentration at half of the fitted maximal effect.
Assay [15] in a line: qHTS assay for identifying genotoxic compounds that show differential cytotoxicity against isogenic chicken DT40 cell lines with known DNA damage response pathways - Rad54/Ku70 mutant cell line (AID 743015). Further: nearly all actives have a fitted effect of over 60% in size. Further: potency means the concentration at half of the fitted maximal effect.
Assay [16] can be described thus: qHTS assay to identify small molecule antagonists of the androgen receptor (AR) signaling pathway using the MDA cell line - cell viability counter screen (AID 743041; further: nearly all actives have a fitted effect of over 45% in size). The method in brief: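 Viability read by CellTiter-Fluor fluorescence in the same wells as the antagonist screen, added after 15.5 h of a 16 h, 37C exposure. Human breast carcinoma MDA-kb2 AR-luc cells, compounds co-dosed with agonist R1881.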

The target in assay [17] is Androgen receptor (Homo sapiens) (UniProt P10275). The assay can be described thus: qHTS assay to identify small molecule antagonists of the androgen receptor (AR) signaling pathway (AID 743035; active means well fitted inhibition curve with a large enough effect in the signal ratio in the repeat runs, not every such curve was filed as active; the % refers to the signal ratio). The method in brief: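 Reporter HEK293 cells were exposed to compounds and R1881 overnight (16 h, 37C); beta-lactamase activity was then quantified by FRET fluorescence.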
The target is the same in assay [18]. The assay is described as follows: qHTS assay to identify small molecule agonists of the androgen receptor (AR) signaling pathway (AID 743036; active means well fitted activation curve with a large enough effect in the signal ratio in the repeat runs, with a control signal flat, not every such curve was filed as active; the % refers to the signal ratio). The method in brief:
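In this Tox21 qHTS, 2,000 HEK293 AR-bla cells per well were incubated with compounds for 16 h at 37C and 5% CO2. Fluorescence intensity was recorded 2 h after adding LiveBLAzer B/G FRET substrate at room temperature.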

Assay [19] has the same target. The assay can be described thus: qHTS assay to identify small molecule agonists of the androgen receptor (AR) signaling pathway using the MDA cell line (AID 743040; further: nearly all actives have a fitted effect of over 20% in size). The method in brief:
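Luciferase agonist assay: 16 h compound exposure at 37C without CO2 in MDA-kb2 AR-luc cells, whose MMTV promoter responds to both AR and GR. Luminescence measured after 30 min room-temperature incubation with ONE-Glo.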

For assay [20] the target is unchanged. The assay is described as follows: qHTS assay to identify small molecule antagonists of the androgen receptor (AR) signaling pathway using the MDA cell line (AID 743042; further: nearly all actives have a fitted effect of over 55% in size). The method in brief: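 Antagonist mode: compounds plus R1881 agonist added to MDA-kb2 AR-luc cells, incubated 16 h at 37C. Luciferase reporter luminescence quantified, with multiplexed CellTiter-Fluor readout for cell viability.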

The values below come from PubChem BioAssay (Tox21).

Records with an inconclusive call do not appear. Calls of active or inactive are those of the source. Unless noted, the call rests on the fitted dose curve; in most records, active means well fitted curve in the direction sought with a large enough effect in the repeat runs; inconclusive means weak or mixed curves; inactive means no such curve, though single readings can be large; an effect the other way counts as inactive or inconclusive.

Chain of Glucocorticoid receptor (Homo sapiens) (P04150 whole entry, looked up): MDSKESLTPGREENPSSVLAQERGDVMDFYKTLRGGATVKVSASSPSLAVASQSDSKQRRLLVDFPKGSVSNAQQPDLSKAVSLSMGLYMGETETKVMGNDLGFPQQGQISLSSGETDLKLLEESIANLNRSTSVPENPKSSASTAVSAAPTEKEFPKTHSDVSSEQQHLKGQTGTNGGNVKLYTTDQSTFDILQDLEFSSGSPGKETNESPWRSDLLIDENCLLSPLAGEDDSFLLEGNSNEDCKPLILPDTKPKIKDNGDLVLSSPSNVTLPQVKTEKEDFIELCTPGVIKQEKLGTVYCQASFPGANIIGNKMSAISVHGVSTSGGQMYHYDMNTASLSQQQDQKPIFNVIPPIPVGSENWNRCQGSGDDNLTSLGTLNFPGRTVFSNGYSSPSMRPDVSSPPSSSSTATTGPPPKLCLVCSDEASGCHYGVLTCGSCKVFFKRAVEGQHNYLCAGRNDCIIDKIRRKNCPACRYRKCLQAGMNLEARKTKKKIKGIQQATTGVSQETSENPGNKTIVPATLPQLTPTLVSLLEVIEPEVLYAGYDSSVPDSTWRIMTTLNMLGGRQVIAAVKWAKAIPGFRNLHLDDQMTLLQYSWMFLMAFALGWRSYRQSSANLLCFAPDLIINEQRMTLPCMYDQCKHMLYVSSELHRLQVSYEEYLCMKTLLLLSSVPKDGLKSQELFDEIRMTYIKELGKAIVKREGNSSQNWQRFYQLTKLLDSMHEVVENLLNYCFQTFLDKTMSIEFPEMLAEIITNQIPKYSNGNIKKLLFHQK
Chain of Androgen receptor (Homo sapiens) (P10275 whole entry, looked up): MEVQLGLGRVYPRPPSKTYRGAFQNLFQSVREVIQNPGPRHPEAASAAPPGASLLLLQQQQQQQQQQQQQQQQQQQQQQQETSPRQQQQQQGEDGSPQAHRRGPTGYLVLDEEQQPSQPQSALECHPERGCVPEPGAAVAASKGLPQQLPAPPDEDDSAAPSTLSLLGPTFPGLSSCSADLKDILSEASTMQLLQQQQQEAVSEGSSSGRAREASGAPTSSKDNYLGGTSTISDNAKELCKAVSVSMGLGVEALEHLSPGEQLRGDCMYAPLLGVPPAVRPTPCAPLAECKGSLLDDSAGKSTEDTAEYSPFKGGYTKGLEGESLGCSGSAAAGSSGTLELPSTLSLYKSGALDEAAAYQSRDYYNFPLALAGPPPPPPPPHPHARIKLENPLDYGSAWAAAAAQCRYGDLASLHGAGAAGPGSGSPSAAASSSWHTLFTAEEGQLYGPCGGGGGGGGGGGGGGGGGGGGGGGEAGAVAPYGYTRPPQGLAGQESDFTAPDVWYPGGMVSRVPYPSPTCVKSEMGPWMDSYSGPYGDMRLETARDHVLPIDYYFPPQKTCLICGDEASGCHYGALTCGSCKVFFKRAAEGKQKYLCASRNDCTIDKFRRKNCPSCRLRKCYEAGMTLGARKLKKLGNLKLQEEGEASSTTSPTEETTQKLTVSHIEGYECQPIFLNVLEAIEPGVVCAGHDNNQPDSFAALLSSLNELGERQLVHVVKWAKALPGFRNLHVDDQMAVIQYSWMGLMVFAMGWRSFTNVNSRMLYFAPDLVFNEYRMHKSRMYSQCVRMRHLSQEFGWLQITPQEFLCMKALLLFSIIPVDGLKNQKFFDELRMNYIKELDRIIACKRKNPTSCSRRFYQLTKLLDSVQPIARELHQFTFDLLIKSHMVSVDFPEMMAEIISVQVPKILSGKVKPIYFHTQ

`Cc1cccc(O)c1N`: the call in assay [1], in assay [3], in [4], in assay [5] and in assay [7] was inactive. Moreover, the Potency result in assay [2], in assay [6], in assay [8], in [9], in [10] and in [11] was “inactive” in each case. Further, in assay [12], the Potency entry is “inactive”.

Turning to `O=C(O)CCC(=O)C(=O)O`, the call in assay [1], in assay [3], in assay [4], in assay [5] and in [7] was inactive. The Potency result in assay [2], in assay [6], in [8], in assay [9], in [10] and in assay [11] was “inactive” each time. Moreover, the Potency result in assay [13], in [14], in [15], in [12] and in assay [16] was “inactive” each time.

Take `CCCC(=O)C(=O)O`: the call in assay [1], in assay [3], in [4], in [5] and in [7] was inactive. Besides, the Potency entry in assay [2], in assay [6], in assay [8], in [9], in [10] and in assay [11] was “inactive” throughout. In addition, the Potency result in assay [13], in [14], in assay [15], in assay [12] and in assay [16] was “inactive” each time.

`CCn1cc(C(=O)O)c(=O)c2cc(F)c(N3CCNCC3)cc21`: the compound was called inactive in assay [1], in assay [3], in assay [4], in [5] and in [7]. The Potency result in assay [2], in [6], in assay [8], in assay [9], in assay [10] and in assay [11] was “inactive” in each case. Also, the Potency result in assay [13], in assay [14], in assay [15], in assay [12] and in assay [16] was “inactive” each time.

Turning to `CC(=O)OCC[N+](C)(C)C`, the call in assay [1], in assay [3], in assay [4], in assay [5] and in [7] was inactive. In addition, the Potency entry in [2], in assay [6], in [8], in [9], in assay [10] and in assay [11] was “inactive” each time. The Potency result in assay [13], in [14], in [15], in assay [12] and in [16] was “inactive” throughout.

`CCc1ccccc1`: the compound was called inactive in [1], in [3], in [4], in [5] and in assay [7]. The Potency result in assay [2], in [6], in assay [8], in assay [9], in assay [10] and in [11] was “inactive” in each case. Also, the Potency result in [13], in assay [14], in assay [15], in assay [12] and in assay [16] was “inactive” throughout.

As for `CCOC(=O)[C@H](CCc1ccccc1)N[C@@H](C)C(=O)N(CC(=O)O)C1Cc2ccccc2C1`, the compound was classed as inactive in [1], in [3], in [4], in assay [5] and in assay [7]. The Potency entry in assay [2], in assay [6], in assay [8], in [9], in [10] and in assay [11] was “inactive” throughout. The Potency entry in assay [16] was “inactive”. For the same compound, the Potency in assay [13] was 21.1 µM (active); in assay [15] it was 23.7 µM (active).

On to `O=C(CCCN1CC=C(n2c(=O)[nH]c3ccccc32)CC1)c1ccc(F)cc1`, for which the compound was classed as inactive in [1], in [3], in [4], in assay [5] and in assay [7]. For the same compound, the Potency result in [2], in assay [6], in assay [8], in assay [9], in assay [10] and in assay [11] was “inactive” throughout. Also, the Potency entry in assay [12] and in [16] was “inactive” each time. The Potency in [13] was 29.8 µM (active).

In the case of `CN1CCCC(n2nc(Cc3ccc(Cl)cc3)c3ccccc3c2=O)CC1` (configuration not stated), the result in assay [1], in assay [3], in [4], in assay [5] and in [7] was inactive. Also, the Potency entry in assay [2], in assay [6], in [8], in [9], in assay [10] and in [11] was “inactive” throughout. Moreover, the Potency result in assay [12] is “inactive”. For the same compound, the Potency in assay [13] was 11.9 µM (active); in assay [14], 21.1 µM (active); in [15], 16.8 µM (active).

As for `C[C@@]12CCC[C@H]1[C@@H]1CC[C@H]3C[C@@H](O)CC[C@]3(C)[C@H]1CC2`, the call in assay [1], in [3], in assay [4], in [5] and in assay [7] was inactive. Further, the Potency entry in [2], in assay [6], in assay [8], in assay [9], in assay [10] and in [11] was “inactive” throughout. The Potency entry in assay [13], in [14], in assay [15], in [12] and in [16] was “inactive” each time.

For the compound `CC1(C)S[C@@H]2[C@H](NC(=O)C(c3ccccc3)S(=O)(=O)O)C(=O)N2[C@H]1C(=O)O` (some centres not stated), the compound was called inactive in assay [1], in [3], in assay [4], in assay [5] and in assay [7]. For the same compound, the Potency entry in [2], in [6], in assay [8], in [9], in assay [10] and in assay [11] was “inactive” each time. Besides, the Potency result in assay [13], in assay [14], in assay [15], in [12] and in assay [16] was “inactive” in each case.

Regarding `CCC=CC#N`, the compound was called inactive in assay [1], in assay [3], in assay [4], in assay [5] and in assay [7]. For the same compound, the Potency result in assay [2], in assay [6], in [8], in assay [9], in assay [10] and in assay [13] was “inactive” in each case. Further, the Potency result in [14], in [15], in assay [12] and in assay [16] was “inactive” each time.

As to `NC(=O)c1ccncc1`, the compound was classed as inactive in assay [1], in assay [3], in assay [4], in assay [5], in assay [7] and in assay [18]. Further, the compound was called inactive in assay [19]. Besides, the Potency result in assay [2], in [6], in [8], in assay [9], in assay [10] and in [11] was “inactive” throughout. The Potency result in [13], in [14], in assay [15], in assay [12], in assay [17] and in assay [16] was “inactive” throughout. Further, in [20], the Potency entry is “inactive”.

Regarding `CO/N=C(/C(=O)N[C@@H]1C(=O)N2C(C(=O)O)=C(COC(N)=O)CS[C@H]12)c1ccco1`, the compound was called inactive in assay [1], in [3], in assay [4], in assay [5] and in assay [7]. Moreover, the Potency result in [2], in assay [6], in assay [8], in assay [9], in assay [10] and in assay [11] was “inactive” in each case. For the same compound, the Potency result in [13], in assay [14], in [15], in assay [12] and in assay [16] was “inactive” throughout.

For `CCCCCCC(C)(C)C(=O)O`, the result in assay [1], in [3], in assay [4], in assay [5], in assay [7] and in assay [18] was inactive. Also, the compound was classed as inactive in assay [19]. Also, the Potency result in assay [2], in assay [6], in [8], in assay [9], in assay [10] and in [11] was “inactive” in each case. For the same compound, the Potency result in assay [13], in assay [14], in assay [15], in assay [12], in [16] and in assay [20] was “inactive” in each case.
